These results are taken from PubChem BioAssay (NCATS).

Results filed as inconclusive are left out. Calls of active or inactive are those of the source. The call rests on the fitted dose curve; in most records, active means well fitted curve in the direction sought with a large enough effect; inconclusive means small, poorly fitted or top-dose-only effect, or another doubt; inactive means no such curve, though single readings can be large; an effect the other way counts as inactive or inconclusive.

A short description of assay [1]: MultiTox-Fluor Cytotoxicity Assay - LYMP1-003 - Live Cells (AID 962).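 Further: cells exposed to compound for 16 hours at 37 °C.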 Summed up:
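Readout: live-cell fluorescence (Ex/Em=405/510) from GF-AFC cleavage after 60 min MultiTox-Fluor reagent at room temperature. Lymphoblastoid LYMP1-003 cells, 16 hr compound treatment, 37 C. Concentration-response fitted to standard Hill equation for AC50.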

A short description of assay [2]: Cell Viability - LYMP1-003 - Assay at 24 hr (AID 963). In short, it runs like this: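 CellTiter-Glo luminescence (intracellular ATP) read after 24 hr, 37 C compound exposure of 2500 LYMP1-003 human lymphoblastoid cells/well in complete medium; qHTS concentration series; AC50 via standard Hill equation.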
A short description of assay [3]: Cell Viability - LYMP1-003 - Assay at 40 hr (AID 964). Further: nearly all actives have a fitted effect of over 60% in size. In short, it runs like this: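 LYMP1-003 lymphoblastoid cells, 2500/well; 5 hr preincubation, 40 hr compound exposure, 37 C; CellTiter-Glo 30 min RT; luminescence; Hill-fit AC50. Positive control tetraoctylammonium bromide.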
Assay [4] in a line: Cell Viability - LYMP2-003 (AID 965).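 Further: cells exposed to compounds for 24 h before reading; nearly all actives have a fitted effect of over 50% in size.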 In short, it runs like this:
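Human lymphoblastoid LYMP2-003 cells, 2500/well, exposed to compounds for 24 h at 37 C in complete medium. Viability read as intracellular ATP by CellTiter-Glo luminescence; AC50 from Hill-equation fits of qHTS concentration-response data.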

Assay [5] is described as follows: Cell Viability - LYMP2-004 (AID 966). Further: nearly all actives have a fitted effect of over 65% in size. In short, it runs like this: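 Luminescent ATP read-out (CellTiter-Glo, 30 min RT) after 24 hr compound exposure at 37 C; 2500 lymphoblastoid cells/well, complete medium. Decrease in ATP = cytotoxicity; AC50 from standard Hill model.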
Assay [6] is described as follows: Cell Viability - LYMP2-005 (AID 967). In short, it runs like this: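 Human lymphoblastoid LYMP2-005 cells, 2,500 per well in complete medium, rested 5 h at 37C then compound-treated 24 h at 37C. Intracellular ATP read by CellTiter-Glo luminescence after 30 min at room temperature; AC50 from Hill-equation fits of concentration-response data.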
A short description of assay [7]: Cell Viability - LYMP2-009 (AID 968). Further: nearly all actives have a fitted effect of over 55% in size.
Assay [8] can be described thus: Cell Viability - LYMP2-011 (AID 969). Further: nearly all actives have a fitted effect of over 60% in size. Summed up: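 Luminescent ATP read-out (CellTiter-Glo, 30 min RT) after 24 hr compound exposure at 37 C in human lymphoblastoid cells, 2500 cells/well. Decreasing ATP indicates cytotoxicity; AC50 from standard Hill fit.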
A short description of assay [9]: Cell Viability - LYMP2-013 (AID 970). Further: nearly all actives have a fitted effect of over 55% in size. Summed up:
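CellTiter-Glo luminescence (cellular ATP) read after 30 min at RT. Cells: human lymphoblastoid line, 2500/well, 24 hr compound exposure at 37 C. Tetraoctylammonium bromide positive control; AC50 via standard Hill fit of qHTS titrations.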

A short description of assay [10]: Cell Viability - LYMP2-015 (AID 971). Further: nearly all actives have a fitted effect of over 55% in size. In short, it runs like this:
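qHTS cytotoxicity: 2500 cells/well, 5 hr 37 C, compound 24 hr 37 C, CellTiter-Glo 30 min RT, luminescence. Loss of ATP = toxicity; AC50 via standard Hill fit.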
Potency means the concentration at half of the fitted maximal effect.

`CCc1cc(C(N)=S)ccn1`: the Potency result in [1], in assay [2], in assay [3], in assay [4], in assay [5] and in assay [6] was “inactive” throughout. In addition, the Potency result in [7], in [8], in assay [9] and in [10] was “inactive” each time.

As for `NC(N)=NC(N)=NCCc1ccccc1`, the Potency result in assay [1], in assay [2], in [3], in assay [4], in assay [7] and in assay [8] was “inactive” in each case. Further, the Potency result in assay [9] was “inactive”.

Consider `Cc1ccnc2c1NC(=O)c1cccnc1N2C1CC1`, for which the Potency result in assay [1], in [2], in [3], in [4], in assay [5] and in assay [6] was “inactive” each time. Further, the Potency entry in assay [7], in assay [8], in assay [9] and in assay [10] was “inactive” throughout.

Take `Cc1noc(NS(=O)(=O)c2ccc(N)cc2)c1C`: the Potency result in assay [1], in [2], in assay [3], in [4], in [5] and in assay [6] was “inactive” throughout. In addition, the Potency entry in assay [7], in assay [8], in [9] and in assay [10] was “inactive” each time.

As for `Cc1cc(NS(=O)(=O)c2ccc(N)cc2)no1`, the Potency entry in [1], in [2], in assay [3], in assay [4], in assay [5] and in assay [6] was “inactive” throughout. The Potency entry in assay [7], in assay [8], in assay [9] and in assay [10] was “inactive” in each case.

Take `C[C@]12C=CC(=O)C=C1CC[C@@H]1[C@@H]2C(=O)C[C@@]2(C)[C@H]1CC[C@]2(O)C(=O)CO`: the Potency result in assay [1], in assay [2], in assay [3], in assay [4], in [5] and in assay [6] was “inactive” each time. For the same compound, the Potency entry in assay [7], in assay [8], in [9] and in assay [10] was “inactive” each time.

Turning to `CC(=O)[C@H]1CC[C@H]2[C@@H]3CCC4=CC(=O)CC[C@]4(C)[C@H]3CC[C@]12C`, the Potency result in assay [1] was “inactive”.

`CN(C)c1ccc(C(=C2C=CC(=[N+](C)C)C=C2)c2ccc(N(C)C)cc2)cc1`: the Potency in assay [1] is 15800 nM (active); in assay [2], 7940 nM (active); in [3], 2510 nM (active); in assay [4] it was 3160 nM (active); in assay [5], 1580 nM (active); in [6] it was 2510 nM (active). Moreover, the Potency is 2510 nM (active) in assay [7], 2510 nM (active) in [8], 3980 nM (active) in assay [9] and 2510 nM (active) in assay [10].

For the compound `COc1ccc2cc3[n+](cc2c1OC)CCc1cc2c(cc1-3)OCO2`, the Potency result in assay [1], in assay [2], in [4], in assay [5] and in assay [8] was “inactive” each time.

With `O=C(O)c1cc(=O)[nH]c(=O)[nH]1`, the Potency entry in assay [1], in [2], in assay [3], in [4], in assay [5] and in assay [6] was “inactive” in each case. In addition, the Potency entry in assay [7], in assay [8], in assay [9] and in assay [10] was “inactive” in each case.

With `Cc1nnc(NS(=O)(=O)c2ccc(N)cc2)s1`, the Potency entry in assay [1], in [2], in [3], in assay [4], in [5] and in assay [6] was “inactive” throughout. Besides, the Potency entry in assay [7], in assay [8], in [9] and in assay [10] was “inactive” in each case.

For `CC[C@H](C)C(=O)O[C@H]1C[C@@H](C)C=C2C=C[C@H](C)[C@H](CC[C@@H]3C[C@@H](O)CC(=O)O3)[C@H]21`, the Potency result in assay [1], in assay [2], in assay [7], in [8], in assay [9] and in assay [10] was “inactive” in each case.

With `Cc1ncc([N+](=O)[O-])n1CCO`, the Potency result in assay [1], in assay [2], in assay [3], in assay [4], in assay [5] and in [6] was “inactive” each time. The Potency entry in assay [7], in assay [8], in assay [9] and in [10] was “inactive” each time.

For `CC1=NN(c2ccccc2)C(=O)C1`, the Potency result in assay [1], in [2], in assay [3], in [4], in [5] and in assay [6] was “inactive” each time. In addition, the Potency result in assay [7], in assay [8], in assay [9] and in [10] was “inactive” each time.

As to `O=C(N[C@H](CO)[C@H](O)c1ccc([N+](=O)[O-])cc1)C(Cl)Cl`, the Potency result in assay [1], in [2], in assay [3], in [4], in [5] and in assay [6] was “inactive” throughout. Also, the Potency entry in [7], in assay [8], in assay [9] and in [10] was “inactive” throughout.

As to `NNC(=O)c1ccncc1`, the Potency entry in [1], in [2], in [3], in [4], in [5] and in assay [6] was “inactive” throughout. Further, the Potency result in assay [7], in [8], in assay [9] and in assay [10] was “inactive” in each case.

With `N=C(N)c1ccc(OCCCCCOc2ccc(C(=N)N)cc2)cc1`, the Potency entry in [1], in assay [2], in assay [4], in assay [5] and in assay [7] was “inactive” throughout. For the same compound, in assay [3], the Potency is 39800 nM (active).
